Experimental data published in PMC7862700, “An all-to-all approach to the identification of sequence-specific readers for epigenetic DNA modifications on cytosine”.

What was measured:
Test in all cases: DAPPL (digital affinity profiling via proximity ligation, sequencing); 10 mM Tris-HCl pH 7.5, 50 mM NaCl, 1 mM DTT, 4% glycerol, room temperature, 30 min; GST-TFs on glutathione beads, 16-mer random dsDNA library, 0.1% formaldehyde crosslink after washing; high values mean tight binding
FEV = molecular target: T1, FEV (Homo sapiens, UniProt Q99581 1-238); details: protein: recombinant; tags: N-terminal GST; dsDNA, one strand shown
T1 sequence: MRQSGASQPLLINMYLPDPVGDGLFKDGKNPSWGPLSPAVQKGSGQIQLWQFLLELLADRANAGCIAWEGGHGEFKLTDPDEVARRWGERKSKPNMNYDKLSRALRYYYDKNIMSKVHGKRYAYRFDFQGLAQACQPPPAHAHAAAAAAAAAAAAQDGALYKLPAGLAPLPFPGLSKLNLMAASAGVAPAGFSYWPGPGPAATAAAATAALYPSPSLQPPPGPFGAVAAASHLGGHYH
Method in brief: (§1)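 After expression in yeast as GST fusions, human transcription factors were bound to glutathione beads, DNA-barcoded and mixed with a tag-only sample. The pools were incubated with 200 nmole of a 16-mer random double-stranded DNA library in Tris/NaCl/DTT/glycerol buffer (30 min, room temperature), washed and crosslinked with 0.1% formaldehyde. Proximity ligation with BsaI/T4 ligase ran for 1 h at 37 °C, before PCR amplification and sequencing on an Illumina NextSeq500. Binding signal is a hexamer's read frequency for a factor divided by its frequency for the tag-only sample.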

ETV5 = ETV5 (Homo sapiens, UniProt P41161 1-510); details: protein: recombinant; tags: N-terminal GST; dsDNA, one strand shown
Sequence of ETV5 (P41161 whole entry): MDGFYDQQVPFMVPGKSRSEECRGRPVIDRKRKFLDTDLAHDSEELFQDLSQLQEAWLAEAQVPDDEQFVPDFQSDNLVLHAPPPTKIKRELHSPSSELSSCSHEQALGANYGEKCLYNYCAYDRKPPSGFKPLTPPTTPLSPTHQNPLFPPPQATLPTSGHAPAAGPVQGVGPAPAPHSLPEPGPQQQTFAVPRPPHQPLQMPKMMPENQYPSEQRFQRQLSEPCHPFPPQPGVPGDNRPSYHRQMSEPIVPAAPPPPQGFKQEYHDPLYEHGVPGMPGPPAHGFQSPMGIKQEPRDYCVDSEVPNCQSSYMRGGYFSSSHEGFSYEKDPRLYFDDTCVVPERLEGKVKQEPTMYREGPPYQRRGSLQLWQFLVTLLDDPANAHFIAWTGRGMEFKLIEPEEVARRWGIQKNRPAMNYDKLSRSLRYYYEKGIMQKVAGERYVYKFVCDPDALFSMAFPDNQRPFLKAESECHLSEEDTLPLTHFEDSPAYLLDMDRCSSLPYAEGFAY
Method in brief: as §1

HSF1 = HSF1 (Homo sapiens, UniProt Q00613 1-529); details: protein: recombinant; tags: N-terminal GST; chain copies: 3; dsDNA, one strand shown
Sequence of HSF1 (Q00613 whole entry): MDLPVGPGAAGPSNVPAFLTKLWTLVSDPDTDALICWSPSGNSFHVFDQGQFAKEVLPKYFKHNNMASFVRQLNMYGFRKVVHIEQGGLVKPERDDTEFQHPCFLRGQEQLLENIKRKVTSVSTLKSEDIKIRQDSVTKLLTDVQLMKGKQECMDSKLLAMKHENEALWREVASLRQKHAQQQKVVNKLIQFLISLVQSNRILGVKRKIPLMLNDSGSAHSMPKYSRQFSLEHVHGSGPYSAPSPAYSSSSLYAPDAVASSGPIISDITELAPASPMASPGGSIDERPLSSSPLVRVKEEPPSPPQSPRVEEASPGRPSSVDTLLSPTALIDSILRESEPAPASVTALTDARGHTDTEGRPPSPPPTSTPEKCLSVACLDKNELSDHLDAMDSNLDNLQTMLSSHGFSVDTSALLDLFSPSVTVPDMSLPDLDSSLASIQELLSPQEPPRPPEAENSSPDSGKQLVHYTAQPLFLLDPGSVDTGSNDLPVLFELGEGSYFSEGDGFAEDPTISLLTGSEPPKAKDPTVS
Method in brief: as §1

SPIC = molecular target: T2, SPIC (Homo sapiens, UniProt Q8N5J4 1-248); details: protein: recombinant; tags: N-terminal GST; dsDNA, one strand shown
T2 sequence: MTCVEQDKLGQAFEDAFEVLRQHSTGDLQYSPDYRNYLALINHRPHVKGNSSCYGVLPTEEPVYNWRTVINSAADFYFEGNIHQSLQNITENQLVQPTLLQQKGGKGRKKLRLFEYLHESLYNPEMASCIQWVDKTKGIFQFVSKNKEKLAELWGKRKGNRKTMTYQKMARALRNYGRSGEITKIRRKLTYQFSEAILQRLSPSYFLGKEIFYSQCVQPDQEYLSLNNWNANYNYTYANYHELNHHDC
Method in brief: as §1

ELF4 = ELF4 (Homo sapiens, UniProt Q99607 1-663); details: protein: recombinant; tags: N-terminal GST; dsDNA, one strand shown
Sequence of ELF4 (Q99607 whole entry): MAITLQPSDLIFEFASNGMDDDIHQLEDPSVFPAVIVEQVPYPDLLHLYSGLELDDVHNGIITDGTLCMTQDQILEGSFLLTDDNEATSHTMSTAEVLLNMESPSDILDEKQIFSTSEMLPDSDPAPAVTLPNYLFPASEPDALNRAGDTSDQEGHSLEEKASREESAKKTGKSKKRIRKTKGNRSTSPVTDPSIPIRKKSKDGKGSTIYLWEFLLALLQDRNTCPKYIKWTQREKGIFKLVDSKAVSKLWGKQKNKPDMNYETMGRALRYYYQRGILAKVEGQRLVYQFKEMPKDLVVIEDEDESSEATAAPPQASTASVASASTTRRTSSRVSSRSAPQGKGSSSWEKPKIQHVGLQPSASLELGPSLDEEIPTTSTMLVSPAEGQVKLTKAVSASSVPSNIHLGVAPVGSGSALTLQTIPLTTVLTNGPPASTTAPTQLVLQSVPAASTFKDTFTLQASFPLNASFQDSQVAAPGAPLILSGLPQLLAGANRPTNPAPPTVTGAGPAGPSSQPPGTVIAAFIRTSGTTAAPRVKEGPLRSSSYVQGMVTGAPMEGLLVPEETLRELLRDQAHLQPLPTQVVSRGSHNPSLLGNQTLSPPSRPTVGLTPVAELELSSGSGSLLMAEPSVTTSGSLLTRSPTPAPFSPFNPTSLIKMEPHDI
Method in brief: as §1

ELK4 = molecular target: T3, ELK4 (Homo sapiens, UniProt P28324-2 1-405); details: protein: recombinant; tags: N-terminal GST; dsDNA, one strand shown
T3 sequence: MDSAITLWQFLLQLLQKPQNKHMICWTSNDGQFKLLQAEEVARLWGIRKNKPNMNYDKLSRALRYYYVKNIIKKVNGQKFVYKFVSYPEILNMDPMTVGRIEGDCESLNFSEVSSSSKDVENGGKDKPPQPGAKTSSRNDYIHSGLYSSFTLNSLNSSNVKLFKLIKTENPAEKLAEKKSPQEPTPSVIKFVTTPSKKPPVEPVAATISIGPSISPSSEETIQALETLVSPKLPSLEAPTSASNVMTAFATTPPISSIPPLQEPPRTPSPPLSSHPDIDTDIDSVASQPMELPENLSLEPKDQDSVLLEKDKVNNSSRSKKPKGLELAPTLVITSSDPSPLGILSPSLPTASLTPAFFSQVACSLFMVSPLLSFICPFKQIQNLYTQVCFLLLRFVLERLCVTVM
Method in brief: as §1

ETV2 = molecular target: T4, ETV2 (Homo sapiens, UniProt O00321 1-342); details: protein: recombinant; tags: N-terminal GST; dsDNA, one strand shown
T4 sequence: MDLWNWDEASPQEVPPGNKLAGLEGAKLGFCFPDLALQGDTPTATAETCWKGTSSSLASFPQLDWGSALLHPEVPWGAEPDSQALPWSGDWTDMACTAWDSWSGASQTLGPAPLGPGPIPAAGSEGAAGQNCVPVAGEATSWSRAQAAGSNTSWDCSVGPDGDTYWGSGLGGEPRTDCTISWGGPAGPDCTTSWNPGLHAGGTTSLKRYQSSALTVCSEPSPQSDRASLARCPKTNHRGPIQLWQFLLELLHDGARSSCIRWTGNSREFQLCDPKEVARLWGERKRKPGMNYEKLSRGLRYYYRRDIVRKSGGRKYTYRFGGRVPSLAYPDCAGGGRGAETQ
Method in brief: as §1

ELF3 = molecular target: T5, ELF3 (Homo sapiens, UniProt P78545 1-371); details: protein: recombinant; tags: N-terminal GST; dsDNA, one strand shown
T5 sequence: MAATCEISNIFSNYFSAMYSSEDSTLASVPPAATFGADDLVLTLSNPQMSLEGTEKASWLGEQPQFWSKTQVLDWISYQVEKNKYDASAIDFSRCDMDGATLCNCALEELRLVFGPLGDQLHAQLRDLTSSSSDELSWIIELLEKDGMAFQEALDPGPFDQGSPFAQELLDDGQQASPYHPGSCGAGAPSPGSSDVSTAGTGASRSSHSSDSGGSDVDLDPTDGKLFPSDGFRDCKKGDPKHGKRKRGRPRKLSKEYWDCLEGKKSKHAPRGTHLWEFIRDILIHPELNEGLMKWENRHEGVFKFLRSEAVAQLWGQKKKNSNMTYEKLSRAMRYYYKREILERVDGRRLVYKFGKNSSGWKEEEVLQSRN
Method in brief: as §1

ETV1 = ETV1 (Homo sapiens, UniProt P50549 1-477); details: protein: recombinant; tags: N-terminal GST; dsDNA, one strand shown
Sequence of ETV1 (P50549 whole entry): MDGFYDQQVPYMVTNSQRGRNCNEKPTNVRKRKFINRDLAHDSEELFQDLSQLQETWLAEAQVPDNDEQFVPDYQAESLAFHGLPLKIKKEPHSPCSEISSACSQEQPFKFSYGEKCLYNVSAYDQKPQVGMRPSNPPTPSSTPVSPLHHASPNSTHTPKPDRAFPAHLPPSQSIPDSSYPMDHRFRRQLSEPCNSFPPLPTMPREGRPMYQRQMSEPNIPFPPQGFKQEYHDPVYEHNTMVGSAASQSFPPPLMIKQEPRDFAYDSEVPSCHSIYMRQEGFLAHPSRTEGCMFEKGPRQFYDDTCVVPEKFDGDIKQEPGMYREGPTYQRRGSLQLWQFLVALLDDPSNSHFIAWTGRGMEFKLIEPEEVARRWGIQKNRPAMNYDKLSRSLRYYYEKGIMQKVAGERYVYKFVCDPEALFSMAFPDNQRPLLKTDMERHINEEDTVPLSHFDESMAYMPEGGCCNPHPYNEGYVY
Method in brief: as §1

ATGGTC
binding signal (FEV): 1.36 fold enrichment (6-mer frequency, TF over GST control)
binding signal (ETV5): 1.57 fold enrichment (6-mer frequency, TF over GST control)
binding signal (HSF1): 1.01 fold enrichment (6-mer frequency, TF over GST control)
binding signal (SPIC): 1.63 fold enrichment (6-mer frequency, TF over GST control)
binding signal (ELF4): 1.59 fold enrichment (6-mer frequency, TF over GST control)
binding signal (ELK4): 1.38 fold enrichment (6-mer frequency, TF over GST control)
binding signal (ETV2): 1.47 fold enrichment (6-mer frequency, TF over GST control)
binding signal (ELF3): 1.48 fold enrichment (6-mer frequency, TF over GST control)
binding signal (ETV1): 1.41 fold enrichment (6-mer frequency, TF over GST control)
